Source: PubChem BioAssay
PHOSPHO1 inh – PubChem AID 1565; Phosphoethanolamine/phosphocholine phosphatase (Homo sapiens), Q8TCT1; recombinant PHOSPHO1, absorbance phosphatase assay; inhibition, % at 13.3 µM; hit rate 1.1% among 290,000; in the data active = inhibition above about 60%
A3A deaminase – APOBEC3A ssDNA deaminase inhibitors, primary screen, selectivity assay for APOBEC3G inhibitor project, biochemical, FAM/TAMRA oligo cleavage fluorescence | DNA dC->dU-editing enzyme APOBEC-3A (Homo sapiens), P31941 | inhibition, % at 20 µM | recombinant A3A, FAM/TAMRA ssDNA deamination fluorescence | hit rate 0.41% among 330,000 | AID 493011, 2011;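 active = at least 40% inhibition at 20 µM here, with at most 30% in a related deaminase screen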
PABP polyA inh – PABP poly(A) RNA binding inhibitors, primary screen, biochemical, fluorescence polarization, uHTS; Polyadenylate-binding protein 1 (Homo sapiens), P11940; AID 2014, 2009; hit rate 1% among 290,000; calls only at 35 µM;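 note: calls also rest on retests at 20 µM and on dose response follow-up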
APOBEC3G inh – APOBEC3G DNA deaminase inhibitors, primary screen, biochemical, fluorescence, single-stranded DNA substrate, uHTS | recombinant A3G, ssDNA deamination FAM/TAMRA fluorescence | hit rate 0.28% among 330,000 | DNA dC->dU-editing enzyme APOBEC-3G (Homo sapiens), Q9HC16 | inhibition, % at 20 µM;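 active = inhibition of at least 40% at 20 µM, with no more than 30% in the related APOBEC3A deaminase screen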
Target sequence (Q9HC16 whole entry, looked up): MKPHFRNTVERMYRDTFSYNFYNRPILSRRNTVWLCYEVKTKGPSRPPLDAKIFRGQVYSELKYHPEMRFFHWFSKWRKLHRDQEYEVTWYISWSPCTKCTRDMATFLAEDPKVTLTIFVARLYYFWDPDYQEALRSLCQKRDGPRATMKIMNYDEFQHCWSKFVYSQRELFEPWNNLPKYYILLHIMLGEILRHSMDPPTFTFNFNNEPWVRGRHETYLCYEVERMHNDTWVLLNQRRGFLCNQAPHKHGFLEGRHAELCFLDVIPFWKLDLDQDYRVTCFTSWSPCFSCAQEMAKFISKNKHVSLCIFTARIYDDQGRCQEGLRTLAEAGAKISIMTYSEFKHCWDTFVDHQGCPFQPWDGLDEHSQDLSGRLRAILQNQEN
PABP1 MLLE inh – inhibitors of PABP1 MLLE–PAM2 peptide binding, primary screen, biochemical, fluorescence polarization, FITC-PAM2, GST-MLLE | Polyadenylate-binding protein 1 (Homo sapiens), P11940 | inhibition, % at 20 µM | hit rate 0.36% among 360,000 | AID 588489, 2011; in the data active = inhibition above about 35%, passing the limit was not always enough
eIF4H FP inh – human eIF4H binding inhibitors, primary screen, translation initiation inhibitor project, biochemical, uHTS, fluorescence polarization | Eukaryotic translation initiation factor 4H (Homo sapiens), Q15056 | AID 2012, 2009 | inhibition, % at 35 µM | hit rate 0.94% among 290,000 | eIF4H fluorescence polarization binding assay;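 note: calls also rest on retests at 20 µM and on dose response follow-up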
Numbers stand for hits; - = inactive; ? = inconclusive; . = not tested or not shown; + = active, no number. Rows were chosen to be rich in hits. Some 2.6% of all compounds tested hit in one or more screens of this group. Unless noted, the rule behind the calls is not given here.

SMILES	PHOSPHO1 inh	A3A deaminase	PABP polyA inh	APOBEC3G inh	PABP1 MLLE inh	eIF4H FP inh
CC1=Nn2c(nnc2-c2ccccc2Cl)SC1	73.8	-	-	-	-	-
O=c1[nH]c(=O)c2cn[nH]c2[nH]1	.	-	.	-	-	.
CCn1c(COc2ccc(C(C)C)cc2)nnc1SCC(=O)Nc1nccs1	96.9	-	-	-	-	-
Cc1ccccc1S(=O)(=O)N1[C@@H](c2ccc(F)cc2)C(C(=O)O)=CC[C@H]1c1ccc(Cl)cc1	.	-	.	-	-	.
S=c1[nH]nc(-c2ccc3ccccc3n2)n1-c1ccc(Cl)cc1	-	-	-	-	-	-
CCOC(=O)C1=C(O)/C(=C\c2ccc(CNC(=O)C(=O)Nc3ccccc3)o2)N=C1C	83.3	-	?	-	-	?
Cc1cc(Cl)c(S(=O)(=O)NC2CCCC2)cc1OCC(N)=O	-	-	-	-	-	-
CS(=O)(=O)ON=C1CCN(S(=O)(=O)c2ccccc2)CC1	-	-	-	-	-	-
COc1ccc(N2CSC3=C(C#N)C(c4cc(OC)ccc4OC)CC(=O)N3C2)c(OC)c1 (stereo unspecified)	94	-	-	-	-	-
CC(=O)NC(=S)NNC(=O)COc1ccc([N+](=O)[O-])cc1	66.8	-	-	-	-	-
O=C(O)C1C2C=CC(C2)C1C(=O)Nc1ccc(Cl)c(Cl)c1 (stereo unspecified)	-	-	-	-	-	-
Cc1ccc(-c2cc(-c3ccc(C)o3)nc(N)c2C#N)cc1	-	-	?	-	-	?
N#C/C(=N\Nc1ccc(S(=O)(=O)N2CCCCCC2)cc1)C(N)=S	-	-	-	-	42	-
CCCCNC(=O)CC1Nc2ccccc2NC1=O (stereo unspecified)	-	-	-	-	-	-
COc1cc(NS(=O)(=O)c2ccc(NC(=O)CSC3=NCCS3)cc2)nc(OC)n1	76	-	-	-	.	-
CCOC(=O)c1c(C2COc3ccccc3O2)csc1NC(=O)c1ccco1 (stereo unspecified)	86	-	-	-	-	-
COc1cc(C2c3sc(=O)[nH]c3SC3C(=O)N(c4ccc(Br)cc4)C(=O)C32)ccc1O (stereo unspecified)	-	-	-	-	47.2	-
COc1ccc(OC)c(S(=O)(=O)N2CCC(C(=O)NC3CCCC3)CC2)c1	-	-	-	-	-	-
CN(C)S(=O)(=O)c1cccc(NC(=S)N/N=C/c2ccc(O)c(O)c2O)c1	-	.	+	.	-	57
CCCCn1c(N)c(N(Cc2ccccc2OC)C(=O)C(C)Oc2ccc(Cl)cc2)c(=O)[nH]c1=O (stereo unspecified)	63	-	-	-	-	-
COc1ccc(S(=O)(=O)NCC2(N3CCOCC3)CCCCC2)cc1OC	.	-	.	-	-	.
Cc1ccc(OCc2nnc(SCC(=O)c3ccccc3)n2Cc2ccco2)cc1	92	-	-	-	-	-
Clc1ccccc1-c1nn2c(Cn3cnc4ccccc43)nnc2s1	83.7	-	-	-	-	-
Cc1ccc(-c2n[nH]c(=S)n2/N=C/C=C\c2ccccc2[N+](=O)[O-])cc1	92	-	-	-	-	-
Cc1nn(C)cc1C1C(C#N)=C(N)N(c2ccc(F)c([N+](=O)[O-])c2)C2=C1C(=O)CCC2 (stereo unspecified)	-	-	-	-	-	-
SMILES	PHOSPHO1 inh	A3A deaminase	PABP polyA inh	APOBEC3G inh	PABP1 MLLE inh	eIF4H FP inh
CC(C)N1CCN(Cc2ccsc2)CC1CCO (stereo unspecified)	-	-	-	-	-	-
Fc1cccc2sc(Nc3nnc(-c4ccco4)o3)nc12	-	-	+	-	-	61
COc1ccc(Nc2nc3ccccc3n3nnnc23)cc1	-	-	-	-	-	-
CCc1ccc(C(=O)CSc2ncn[nH]2)cc1	88.5	-	-	-	-	-
Cc1cc2c(cc1S(=O)(=O)C(C)CC(=O)NCc1ccco1)OCC(=O)N2 (stereo unspecified)	-	-	-	-	-	-
CCS(=O)(=O)c1ccc(C(=O)NC2CC2)c(Cl)c1Cl	60	-	-	-	-	-
Cc1cc(=O)[nH]c(SCn2nnc3ccccc3c2=O)n1	-	-	-	-	43	-
